# From PubChem
# Most compounds without a hit are left out; they make up all but 27% or so of the library.
# CYP2C19 act = cytochrome P450 2C19 (human) activation; P33261; recombinant CYP2C19, luciferin-H EGE luminescence; stronger effect = higher value; 0 = fully inhibited enzyme, 1 = untreated enzyme; 96,000 tested, under 10 active; AID 1025; activation factor at 5 µM;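 active = activation factor of at least 2 at 5 µM in the primary screen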;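 note: 0 = wells with 2.5 mM tranylcypromine and 1 = vehicle-only wells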
# Target sequence (P33261 whole entry, looked up): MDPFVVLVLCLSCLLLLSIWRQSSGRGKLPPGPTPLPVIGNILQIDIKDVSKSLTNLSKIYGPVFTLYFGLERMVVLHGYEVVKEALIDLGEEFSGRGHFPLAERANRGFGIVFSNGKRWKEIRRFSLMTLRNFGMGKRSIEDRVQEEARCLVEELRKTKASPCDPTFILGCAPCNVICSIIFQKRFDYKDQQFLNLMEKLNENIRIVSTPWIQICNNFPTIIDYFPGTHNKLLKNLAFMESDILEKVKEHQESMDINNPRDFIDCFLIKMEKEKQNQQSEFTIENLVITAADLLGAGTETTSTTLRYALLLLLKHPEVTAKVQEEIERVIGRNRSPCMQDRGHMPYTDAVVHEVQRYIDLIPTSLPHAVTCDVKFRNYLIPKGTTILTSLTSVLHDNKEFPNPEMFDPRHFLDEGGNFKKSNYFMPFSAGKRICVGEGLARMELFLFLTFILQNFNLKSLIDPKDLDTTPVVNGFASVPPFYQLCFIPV
# CYP2C19 inhib = human CYP2C19 inhibition; P33261; CYP2C19 Supersomes, luciferin-H EGE luminescence, 30 min; 96,000 compounds, 21% hits; inhibition, % at 5 µM; AID 778;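 active = CYP2C19 inhibition above a set limit at 5 µM in the primary screen, cut at about 50% in these data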;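 note: plate controls were negative control wells for no effect and 2.5 mM tranylcypromine positive control for full effect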
# Cav3 T inh = blocks human Cav3.2 T-type calcium channel; O95180; Cav3.2-expressing cells, Fluo-4 calcium fluorescence FDSS; stronger effect = lower value; B-score at 10 µM; 100,000 compounds, 4% hits; AID 449739;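 active = single-dose well whose peak fluorescence ratio is a statistical outlier from its plate by either plate-standardised score or position-corrected B-score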
# CYP2C9 activ = activators of human CYP2C9; recombinant CYP2C9, luciferin-H conversion, luminescence; stronger effect = higher value; factor 1 = untreated enzyme, 0 = blocked; activation factor at 5 µM; 96,000 compounds, 1.4% hits;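 active = activation factor of 2 or more for CYP2C9 at a 5 µM dose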;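 note: 0 = sulfaphenazole-blocked wells and 1 = vehicle-only wells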
# CYP2C9 inhib = human CYP2C9 inhibition | CYP2C9 Supersomes, luciferin-H conversion, luminescence | 96,000 compounds, 20% hits | P11712 | inhibition, % at 5 µM;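 active = blocking of liver enzyme CYP2C9 beyond about 50% at 5 µM, limit read from the data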
# PTK2B oligo ant = Pyk2 (human) oligomerization antagonism | Q14289 | Q293 cells, Pyk2 FERM NanoBiT luminescence; stronger effect = lower value | z-score (the deposit names both 25 µM and 10 µM) | 99,000 compounds, 0.83% hits;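 active = Z-score of -3 or lower, scaled per plate to the spread of control and sample wells; inactive = z-score above -3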;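 note: negative z-score means lost luminescence so less FERM oligomerization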
# * marks the source's active call; other numbers are inactive results; / = no result shown.
SMILES,CYP2C19 act,CYP2C19 inhib,Cav3 T inh,CYP2C9 activ,CYP2C9 inhib,PTK2B oligo ant
CCOC(=O)C(Cc1ccccc1)NS(=O)(=O)c1ccc(NC(C)=O)cc1 (stereo not drawn),0.3,67*,-0.014,1,3,1.4
COc1cc(OC)cc(N(C(=O)c2ccco2)C(C(=O)NC2CCCC2)c2ccc(N(C)C)cc2)c1 (stereo not drawn),0.8,19,-1.6,0.5,48,-1.5
Cc1ccc2c(N)c(C(=O)N(c3ccccc3)c3ccccc3)sc2n1,/,/,0.68,/,/,0
Cn1cccc1Cc1nnc(SCC(=O)N2CCCc3ccccc32)n1-c1ccc(F)cc1,0.8,19,-7.9*,1,-1,/
N#CCCCSc1nnnn1-c1cccc(Cl)c1,0.2,80*,0.51,1.1,-13,-0.02
Cc1cccc(C)c1NC(=O)N1CCC(N2CCCCC2)CC1,1.1,-8,1.3,1,-5,1.1
N#Cc1c(NC(=O)CCN2C(=O)c3ccccc3C2=O)oc(-c2ccccc2)c1-c1ccccc1,0.7,30,-7.2*,0.2,82*,0.38
O=C(Nc1cccc2ncccc12)c1ccc(-c2ccc(Br)cc2)o1,0.9,13,1.1,0.9,7,-0.27
Cn1nc(-c2ccccc2)c(C(=O)Nc2ccc(C(F)(F)F)cc2)c1Cl,0.7,30,0.59,1,2,0.05
COc1cccc(N2[C@@H](CC(C)=O)c3ccc(/C=C/C(C)=O)cc3S2(=O)=O)c1,/,/,1.1,/,/,/
Cc1[nH]c2ccccc2c1C1C(c2ccccc2)=NN=C(C(C)C)N1O (stereo not drawn),/,/,-5.4*,/,/,-3.6*
Cc1ccc(CNC(=O)c2oc3ccc(S(=O)(=O)N4CCC5(CC4)OCCO5)cc3c2C)cc1,0.6,44,-2.9,0.3,65*,-0.83
O=S(=O)(NCCSc1nnnn1-c1ccccc1)c1cccs1,0,99*,-1.1,0.9,6,-0.19
O=C(Nc1ccccc1F)c1ccco1,/,/,0.37,/,/,-0.57
Cc1ccc(C(=O)NCc2ccco2)cc1S(=O)(=O)N1CCOCC1,1,-3,0.035,1,4,0.01
C=CCNc1cc(C)oc(=O)c1C(=O)CCC,1,-2,0.097,1.3,-26,-0.41
COc1ccc(CC(=O)Nc2ccc(-c3nnc(-c4ccccc4)o3)cc2)cc1OC,0.9,14,1.4,0.8,25,-0.38
CCOC(=O)C1CCCCN1Cc1ccccc1C(F)(F)F (stereo not drawn),0,95*,-3.3,0.5,52*,-0.01
N#Cc1cc(-c2ccccc2)cnc1Sc1ccccc1,0.7,28,-0.24,0.2,78*,-1.1
COc1nn(C(C)C(=O)N2N=C(C(F)F)CC2(O)C(F)F)cc1[N+](=O)[O-] (stereo not drawn),/,/,-2.2,/,/,0.18
c1ccc(CCc2nn3c(-c4ccncc4)nnc3s2)cc1,0.1,95*,2,0.5,54*,-1.6
Cc1cccc(CSc2ncnc3c2cnn3Cc2ccccc2)c1,1,-2,-2.1,0.5,49,0.41
CCOC(=O)C1C(=O)CC(C)(O)C(C(=O)OCC)C1c1ccc(F)cc1 (stereo not drawn),0.8,20,0.036,0.9,9,1.9
O=C(CSc1nnc(-c2ccncc2)n1Cc1ccccc1)NCCc1ccccc1,0.3,71*,2.4,0.4,63*,-0.58
CC(C)C(=O)N1C2CCC1CC(O)(c1ccc(F)cc1)C2 (stereo not drawn),1,-4,-0.18,0.8,21,0.93
SMILES,CYP2C19 act,CYP2C19 inhib,Cav3 T inh,CYP2C9 activ,CYP2C9 inhib,PTK2B oligo ant
Cc1nn(CCOc2ccccc2)c(=O)n1-c1c(F)cccc1F,0.1,85*,/,1.5,-53,0.04
CCOC(=O)c1cccc(NC(=O)/C(=C\c2ccccc2)NC(=O)c2ccccc2Cl)c1,1.1,-5,-0.85,0.4,56*,0.35
O=S(=O)(NC12CC3CC(CC(C3)C1)C2)c1ccc(F)cc1,0.1,88*,-0.51,0.2,83*,-1.5
CSc1ccc(Cl)c(C(=O)NCc2ccco2)c1,0.7,35,0.26,1.1,-12,-0.65
O=C(N/N=C/c1c[nH]c2ccccc12)c1ccn(Cc2ccc(Cl)cc2)n1,0.4,65*,-3,1,2,-0.86
CC(=O)Nc1ccc(S(=O)(=O)NNC(=O)COc2cc(C)ccc2C(C)C)cc1,0.8,18,-0.62,0.9,10,0.71
CCc1ccc(NCc2cc3c(C)nn(-c4ccccc4)c3[nH]c2=O)cc1,0.5,50,0.018,0.1,92*,-0.92
CCC1Oc2ccc(C)cc2N(CC(=O)NCCN2CCCCCC2)C1=O (stereo not drawn),0.9,6,1.1,0.9,9,0.52
COC(=O)c1ccc(NC(=S)N2CCN(Cc3cccc(C)c3)CC2)cc1,1.2,-24,-4.4*,1.1,-12,0.86
O=C(CNC(=O)c1ccccc1F)OC(C(=O)Nc1cc(C(F)(F)F)ccc1Cl)c1ccccc1 (stereo not drawn),0.8,16,-5.4*,1.1,-11,-1.3
Cc1ccc(C)c(N2CCN(C(=O)C3CCN(c4nnc(N5CCCC5=O)s4)CC3)CC2)c1,0.7,30,/,0.6,36,-0.03
COc1ccc(CC(=O)N2CCN(C(=O)c3ccco3)CC2)cc1,0.9,7,0.21,1,0,-0.33
Cc1ccc(CNC(=O)/C(C#N)=C\c2ccc(N(C)C)cc2)cc1,1,-4,-1,1,1,/
Cn1nc(C(F)(F)F)c(C#N)c1N1CCN(c2cccc(C(F)(F)F)c2)CC1,0.9,15,0.62,0.8,17,0.96
CCCN(CCC)C(=O)Cn1c(=O)n(CCCCC(=O)NCc2ccco2)c(=O)c2ccccc21,0.7,30,/,0.3,69*,-0.48
COc1ccc(NC(=S)NC(NC(=O)c2ccc(Cl)cc2Cl)C(Cl)(Cl)Cl)c([N+](=O)[O-])c1 (stereo not drawn),0,96*,-5.1*,0,98*,-0.36
O=C(Nc1ccc2c(c1)OCO2)C(c1ccccc1)N1CCN(C(=O)c2ccco2)CC1 (stereo not drawn),0.2,76*,-0.16,0,98*,-1.1
C/C(=N\O)c1ccc2c3ccccc3n(C)c2c1,0.7,34,-0.84,0.5,55*,-0.7
CCOC(=O)c1[nH]c2cc(OC)c(OC)cc2c1NC(=O)CN1CCN(c2ccc(OC)cc2)C(C)C1 (stereo not drawn),0.9,9,-5.4*,1.1,-11,/
CCSC1=C(C#N)C(c2ccc(F)cc2)CC(=O)N1 (stereo not drawn),0.6,38,0.72,0.9,10,/
N#Cc1sc2nc(-c3cccs3)cc(-c3ccc(F)cc3)c2c1N,/,/,/,/,/,-1
CCOC(=O)c1[nH]c2c(c1-c1ccccc1)C(=O)CC(c1ccc(OC)c(OC)c1)C2 (stereo not drawn),/,/,-2.2,/,/,/
O=C(c1ccccc1)C(CCC(CN1CCOCC1)C(=O)c1ccccc1)CN1CCOCC1 (stereo not drawn),0.3,69*,2.7,0.7,32,-1.6
CCOC(=O)c1nc(Nc2ccccc2)c2ccccc2n1,0.9,12,0.8,0.7,34,-0.39
N#CCc1nnc2n1-c1ccccc1CCC2,0.8,16,0.097,0.9,9,1.1
